{
  "source": "the supplement of paper PMC11417369",
  "note": "Over roughly 25,000 sequences, “ln(normalized median fluorescence intensity)” has its median near 9.7; the highest 2% begin near 11. The list comes from a sample in which the highest values are over-represented; it also holds similar and randomly drawn sequences.",
  "data": [
    {"system": "PfAP2-HC AP2 domain (GST-tagged)", "assay": "gcPBM binding intensity (ln(normalized median fluorescence intensity)); higher = stronger DNA binding", "how_it_was_run": "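Alexa488 anti-GST antibody, scanned at 488 nm, detected GST-tagged P. falciparum DNA-binding domains that had been expressed in E. coli and incubated for 1 h on an Agilent 4 × 180k array. The array carried primer-extended double-stranded 36-bp intergenic genomic probes and negative controls. Binding intensity is the highest Masliner-normalised natural-log median intensity across replicate spots of either orientation of each probe.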", "values": [
      {"sequence": "ACATTATATAAAATATGTACATATAAAAAATTCTAT [XGTACX_site1617]", "gcPBM binding intensity (ln)": 9.77},
      {"sequence": "AATCCTTACGAACACACACACACGAATAAATAAAAA [CACACA_site6363]", "gcPBM binding intensity (ln)": 10.8},
      {"sequence": "TCAATAATAAAAAACACACACAAAAAAAAATAATTA [CACACA_site2798]", "gcPBM binding intensity (ln)": 10.2},
      {"sequence": "TAAGAAATAAATAGTACACACATAGACACCCACCGA [CACACA_site1516]", "gcPBM binding intensity (ln)": 10.4},
      {"sequence": "AAAAATCAATTAGAAGAACACACGTAAATTTTTTTT [CACACA_site2396]", "gcPBM binding intensity (ln)": 9.76},
      {"sequence": "TTCCACATTTTACAGACACACACAATTTATATTACG [CACACA_site8572]", "gcPBM binding intensity (ln)": 10.1},
      {"sequence": "AATATAAGCAAATACACACACACATATATATATATA [CACACA_site3805]", "gcPBM binding intensity (ln)": 10.7},
      {"sequence": "ATTAAATCCGCACGCACACACACATATTAATAAAAA [CACACA_site3992]", "gcPBM binding intensity (ln)": 11.1},
      {"sequence": "TTGTAGGAATTTATTTTGACTGATAATTAATACGTT [GTGCAC_negctrl_site46]", "gcPBM binding intensity (ln)": 9.47},
      {"sequence": "CACGCACGCACATACACACACATACACATATAAATA [CACACA_site6907]", "gcPBM binding intensity (ln)": 10.1},
      {"sequence": "AAAAAAAAAAAAGAAACACACACATATATATATATA [CACACA_site8525]", "gcPBM binding intensity (ln)": 10.7},
      {"sequence": "GTAAAAAAATAGCACACACACAAAAACACGCACAAA [CACACA_site6723]", "gcPBM binding intensity (ln)": 11.4},
      {"sequence": "TATACAAGTATATAGGTGCATATATAAGTATATATT [GTGCAC_site9994]", "gcPBM binding intensity (ln)": 9.69},
      {"sequence": "TTAAAAAAAAGACACACACACATACACATATTTATA [CACACA_site7535]", "gcPBM binding intensity (ln)": 11.2},
      {"sequence": "ATAAATAAAGGACACACACACACACTAATAAAAAAA [CACACA_site8840]", "gcPBM binding intensity (ln)": 11.4},
      {"sequence": "AAAAATAAATAAGACACACACAAAAAAAAAAAAAAA [CACACA_site1432]", "gcPBM binding intensity (ln)": 9.87},
      {"sequence": "CGTATTTATATAATTACACACCATATTTTAATTATT [CACACA_site5960]", "gcPBM binding intensity (ln)": 9.76},
      {"sequence": "GGAATAATATAAAACACACACATAAATATAAATATA [CACACA_site3376]", "gcPBM binding intensity (ln)": 10.7},
      {"sequence": "AAAAAAATTAAACACACACACACATATATATATATA [CACACA_site4718]", "gcPBM binding intensity (ln)": 11.5},
      {"sequence": "CCCCCCCACGAACACACACACATACATACCACATAT [CACACA_site7149]", "gcPBM binding intensity (ln)": 11},
      {"sequence": "GATGTTGCAAAATTCTGTACATATAAATGTATACAT [XGTACX_site5009]", "gcPBM binding intensity (ln)": 9.64},
      {"sequence": "TAAAGAGTCATGTGGTGTACCTGCTTCACCACATAT [XGTACX_site1288]", "gcPBM binding intensity (ln)": 9.4},
      {"sequence": "TTTTTTTTTTTGGTTACACACATTTGTATATTCTCA [CACACA_site134]", "gcPBM binding intensity (ln)": 9.89},
      {"sequence": "TATATATATATGTGTACACATTTGTCAGATTATATA [CACACA_site4813]", "gcPBM binding intensity (ln)": 9.79},
      {"sequence": "TTAAACTTGAAACACACACACACACCGATATAAAAA [CACACA_site4578]", "gcPBM binding intensity (ln)": 10.5},
      {"sequence": "CTTATATAATTCGATAGTACATATTTTTATATATAT [XGTACX_site4045]", "gcPBM binding intensity (ln)": 9.68},
      {"sequence": "AATAGTCGGGTGCATACACACCTTAAATATAATATA [CACACA_site8271]", "gcPBM binding intensity (ln)": 9.57},
      {"sequence": "CATATAAATAGACACACACACACATATAAATAAATA [CACACA_site7156]", "gcPBM binding intensity (ln)": 11.1},
      {"sequence": "ATTATGCACCAACACACACACACACCCCTAAAAAAT [CACACA_site2568]", "gcPBM binding intensity (ln)": 10.8},
      {"sequence": "TATAATAATCCACAAGCACACACACCCACATATATA [CACACA_site8343]", "gcPBM binding intensity (ln)": 11.3},
      {"sequence": "AGAGATATAAGAAAAGCACACACACCCAAAAAAAAA [CACACA_site8917]", "gcPBM binding intensity (ln)": 10.5},
      {"sequence": "AAAAAAAACAGACACATACACACAAAAATGTTATAA [CACACA_site82]", "gcPBM binding intensity (ln)": 10.9},
      {"sequence": "AAAAAAAAAACAAATACACACGCACCCAAAAAAAAA [CACACA_site8166]", "gcPBM binding intensity (ln)": 10.2},
      {"sequence": "ATTTATATGTGGAGCAGTACGCACTCTCACAATTAA [XGTACX_site7252]", "gcPBM binding intensity (ln)": 9.44},
      {"sequence": "ACGATGAATATGTAAAGTACGCAAATGTAACAATAT [XGTACX_site728]", "gcPBM binding intensity (ln)": 9.91},
      {"sequence": "TTTTTTACATCCATAAAACTTTTTCTCTTTTAAAAT [CACACA_negctrl_site1745]", "gcPBM binding intensity (ln)": 9.43},
      {"sequence": "TCTTAATTTGTTATATGTACATAATATAATTGTATA [XGTACX_site5184]", "gcPBM binding intensity (ln)": 9.55},
      {"sequence": "TAATATATAACGTGCACACACACATTTACGTATGAA [CACACA_site1832]", "gcPBM binding intensity (ln)": 10},
      {"sequence": "ATATTACACATATATGCACACATTGTAGTTATTTAT [CACACA_site8843]", "gcPBM binding intensity (ln)": 9.99},
      {"sequence": "AACATATACACGAACACACACACATATAAATAAATA [CACACA_site6380]", "gcPBM binding intensity (ln)": 10.4},
      {"sequence": "TTTTTTTTGTTCTATACAATTATAAAAATAAAATAT [XGTACX_negctrl_site53]", "gcPBM binding intensity (ln)": 9.06},
      {"sequence": "AAAAAAAAAAAAAAAACACACACATATATATATATA [CACACA_site8571]", "gcPBM binding intensity (ln)": 9.9},
      {"sequence": "CACACCCACAGACACACACACACATATATATATATA [CACACA_site363]", "gcPBM binding intensity (ln)": 10.8},
      {"sequence": "AACACATACAGACACACACACAAAAAAAAAAAAAAA [CACACA_site6322]", "gcPBM binding intensity (ln)": 10.9},
      {"sequence": "TATATGTTTGAATATACACACAACATATTTATATAT [CACACA_site7832]", "gcPBM binding intensity (ln)": 9.74},
      {"sequence": "TAGATACAGAAACACACACACACATACATATATACA [CACACA_site3437]", "gcPBM binding intensity (ln)": 10.6},
      {"sequence": "ATTACATACACGCGCACACACAAAAAAAAAAAAAAA [CACACA_site1334]", "gcPBM binding intensity (ln)": 9.98},
      {"sequence": "AATATTCATATGCAGGTGCATTAATTTTTATTAATT", "gcPBM binding intensity (ln)": 9.65},
      {"sequence": "TTTTTTTTTCTCCATACACACTTGATAAAACTTTTT [CACACA_site4512]", "gcPBM binding intensity (ln)": 9.64},
      {"sequence": "GAATAATATGGACATACACACATATACATACATATA [CACACA_site2114]", "gcPBM binding intensity (ln)": 10.1},
      {"sequence": "AAATATAAATATACTCGTACATATATATATATATAT [XGTACX_site6940]", "gcPBM binding intensity (ln)": 9.72},
      {"sequence": "TACACAAAAATAAACACACACACATATATATATATA [CACACA_site1000]", "gcPBM binding intensity (ln)": 10.2},
      {"sequence": "TACACAAGCAGACACACACACATATATATATATATA [CACACA_site1270]", "gcPBM binding intensity (ln)": 10.2},
      {"sequence": "TTTCACATATATATGGTGCATATTTTATGTGTAAAT [GTGCAC_site9937]", "gcPBM binding intensity (ln)": 9.7},
      {"sequence": "AGGAAAAAAGAAAAAACACACATAAATATATATATA [CACACA_site3085]", "gcPBM binding intensity (ln)": 9.74},
      {"sequence": "GTTATATTCCTACAGAGTACATAAAAATGCACATCA [XGTACX_site1948]", "gcPBM binding intensity (ln)": 9.54},
      {"sequence": "AATATATACACATGCGCACACACAAGTGGGAAATTT [CACACA_site8527]", "gcPBM binding intensity (ln)": 10.2},
      {"sequence": "AAATAAATAAAAAACACACACAAATAAATAAATATA [CACACA_site2249]", "gcPBM binding intensity (ln)": 10.7},
      {"sequence": "TTTTTTAAAGCCTGTTCATCATCCTTACCTATCAAC [GTGCAC_negctrl_site452]", "gcPBM binding intensity (ln)": 9.49},
      {"sequence": "ATAAAATGGGCAAACACACACAAAAAAAAGATATAT [CACACA_site1648]", "gcPBM binding intensity (ln)": 10.3},
      {"sequence": "AAAAATAAAGGGTGTGCACACAAAAATATATATATA [CACACA_site1727]", "gcPBM binding intensity (ln)": 11},
      {"sequence": "TTATATATTTTTATGTGTACTTATATATATATATAT [XGTACX_site6211]", "gcPBM binding intensity (ln)": 9.77}
    ]}
  ]
}
